# Active and inactive are the calls of the source.
# Experiments:
# [1] = tested on: Plasmodium falciparum Sir2 (PF13_0152, Sir2A); assay: Plasmodium falciparum Sir2A binding compounds – biochemical, small-molecule microarray, 635 nm fluorescence, primary screen (AID 1098); details: fluorescence 635 nm, higher = more signal;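 further: score merges spot fluorescence intensity with its signal-to-noise ratio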
# [2] = probe aDKK1 binding to arrayed compounds – biochemical, biotinylated probe, 635/667 nm fluorescence, primary screen (AID 1099); details: small-molecule microarray, higher = more signal;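 further: score merges 667nm spot fluorescence with signal to noise across triplicate slides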
# [3] = probe aCHRDL2 binding to arrayed compounds – biochemical, biotinylated probe, 635/667 nm fluorescence, primary screen (AID 1100); details: small-molecule microarray, higher = more signal
# [4] = change in splice reporter luminescence, either direction, cell-based, HEK293, spliceosome inhibition project, primary screen (AID 1101); details: HEK293 splicing luciferase reporter, 24 h, higher = more signal, called active from +8 up or from −8 down;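 further: HEK293 cells carrying a splicing-competent luciferase reporter gene; test concentration not given here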
# [5] = biological target: Fibroblast growth factor 10 (Homo sapiens) (UniProt O15520); assay: compounds binding fibroblast growth factor 10 – biochemical, small-molecule microarray, 635 nm fluorescence, primary screen (AID 1102); details: FGF10 binding, fluorescence 635 nm, higher = more signal
# [6] = tested on: glycogen synthase kinase-3 (GSK3A per assay name; protocol says GSK3B); assay: compounds binding glycogen synthase kinase-3 – biochemical, small-molecule microarray, 635 nm fluorescence, GSK3A, primary screen (AID 1103); details: fluorescence 635 nm, higher = more signal; further: the record names both GSK3A and GSK3B
# [7] = biological target: Epidermal growth factor receptor (Homo sapiens) (UniProt P00533); assay: compounds binding epidermal growth factor receptor – biochemical, small-molecule microarray, 635 nm fluorescence, primary screen (AID 1104); details: EGFR binding, higher = more signal;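 further: score merges 667 nm emission intensity with spot signal to noise over triplicate slides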
# [8] = biological target: Follistatin-related protein 3 (Homo sapiens) (UniProt O95633); assay: compounds binding follistatin-related protein 3 – biochemical, small-molecule microarray, 635 nm fluorescence, primary screen (AID 1105); details: FSTL3 binding, higher = more signal;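 further: score merges emission near 667 nm and signal to noise per printed spot across three slides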
# [9] = biological target: Dickkopf-related protein 1 (Homo sapiens) (UniProt O94907); assay: small molecules binding DKK1 protein – biochemical, small-molecule microarray, 635 nm fluorescence scan, primary screen (AID 1106); details: higher = more signal;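 further: score merges emission near 667 nm with signal to noise over three replicate slides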
# [10] = tested on: Inhibin beta A chain (activin A); assay: small molecules binding activin A – biochemical, small-molecule microarray, 635 nm fluorescence scan, primary screen (AID 1107); details: INHBA, higher = more signal;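 further: mouse activin A protein probed at 4.33 µg/mL on printed slides; score merges bound-protein fluorescence near 667 nm with spot signal-to-noise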
# [11] = tested on: Human papillomavirus type 1a protein E7 (residues 44-93); assay: small molecules binding HPV E7 44-93 – biochemical, small-molecule microarray, residues 44-93, 635 nm fluorescence, primary screen (AID 1108); details: fluorescence 635 nm, higher = more signal;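 further: E7 fragment applied at 1 µg/mL in TBST for 1 h at 4 C; score combines spot fluorescence with its signal to noise ratio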
# [12] = hepatitis C replication reporter changes, two-sided – Huh7 cells, luciferase reporter, HCV replication inhibitor project, primary screen (AID 1109); details: Huh7 HCV replicon luciferase reporter, 48 h; higher = more signal;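 further: huh7 hepatoma cells harbouring a luciferase neomycin HCV replicon reporter; luciferase luminescence as measure of HCV replicon replication; test concentration not given here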
# [13] = biological target: Left-right determination factor 2 (Homo sapiens) (UniProt O00292); assay: small molecules binding LEFTY2 protein – biochemical, small-molecule microarray, 635 nm fluorescence scan, primary screen (AID 1110); details: higher = more signal
# [14] = biological target: Calmodulin-1 (Homo sapiens) (UniProt P0DP23); assay: small molecules binding calmodulin-1 with EGTA – biochemical, small-molecule microarray, Cy5-labelled CALM1, profiling panel (AID 1111); details: Cy5-CALM1 binding fluorescence, higher = more signal;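 further: labelled calmodulin applied in Tris saline Tween buffer holding calcium plus EGTA and DTT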
# [15] = biological target: Calmodulin-1 (Homo sapiens) (UniProt P0DP23); assay: small molecules binding Ca-loaded calmodulin-1 – biochemical, small-molecule microarray, Cy5-labelled CALM1, plus calcium, artefact control for SMM control-protein annotation, profiling panel (AID 1112); details: Cy5-CALM1 binding fluorescence, higher = more signal;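 further: score merges spot fluorescence with signal to noise from triplicate slides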
# [16] = probe aWnt5a binding to arrayed compounds – biochemical, biotinylated probe, 635/667 nm fluorescence, primary screen (AID 1113); details: small-molecule microarray, higher = more signal;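 further: score merges 667 nm fluorescence intensity with signal-to-noise per printed feature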
# [17] = probe aShh binding to arrayed compounds – biochemical, biotinylated probe, 635/667 nm fluorescence, primary screen (AID 1114); details: small-molecule microarray, higher = more signal;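 further: probe is biotin-labelled aShh protein from a stem cell growth factor screen; measures binding of labelled protein to compounds printed on the slide; score merges feature fluorescence at 667 nm with signal-to-noise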
# [18] = probe aNog binding to arrayed compounds – biochemical, biotinylated probe, 635/667 nm fluorescence, primary screen (AID 1115); details: small-molecule microarray, higher = more signal;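 further: probe is biotinylated aNog protein used at 0.15 µg/mL for 1 h at 4 C; z-score combines 667 nm fluorescence of each spot with its signal to noise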
# [19] = biological target: Torsin-1A-interacting protein 1 (Homo sapiens) (UniProt Q5JTV8); assay: compound microarray binding of lysate hLAP1 – cell lysate, small-molecule microarray, COS7 lysate, 635/667 nm fluorescence, primary screen (AID 1116); details: 635 nm fluorescence, higher = more signal
# [20] = biological target: Alpha-bungarotoxin (Bungarus multicinctus) (UniProt P60615); assay: compounds binding labelled alpha-BTX control protein – biochemical, small-molecule microarray, Alexa647 label, 635/667 nm fluorescence, artefact control for SMM control protein annotation, profiling panel (AID 1117); details: alpha-BTX-A647 binding fluorescence, higher = more signal
# Chain of Alpha-bungarotoxin (Bungarus multicinctus) (P60615 whole entry, looked up): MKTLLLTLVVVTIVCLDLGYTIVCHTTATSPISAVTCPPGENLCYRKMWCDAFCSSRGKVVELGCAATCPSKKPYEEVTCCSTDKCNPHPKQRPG
# Chain of Dickkopf-related protein 1 (Homo sapiens) (O94907 whole entry, looked up): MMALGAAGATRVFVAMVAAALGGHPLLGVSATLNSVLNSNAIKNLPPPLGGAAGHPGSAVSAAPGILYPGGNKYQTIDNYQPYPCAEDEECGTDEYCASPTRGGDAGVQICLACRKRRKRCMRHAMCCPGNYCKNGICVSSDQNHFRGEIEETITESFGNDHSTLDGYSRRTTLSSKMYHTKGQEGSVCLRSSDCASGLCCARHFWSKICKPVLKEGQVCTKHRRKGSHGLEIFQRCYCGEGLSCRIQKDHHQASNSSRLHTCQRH
# Chain of Follistatin-related protein 3 (Homo sapiens) (O95633 whole entry, looked up): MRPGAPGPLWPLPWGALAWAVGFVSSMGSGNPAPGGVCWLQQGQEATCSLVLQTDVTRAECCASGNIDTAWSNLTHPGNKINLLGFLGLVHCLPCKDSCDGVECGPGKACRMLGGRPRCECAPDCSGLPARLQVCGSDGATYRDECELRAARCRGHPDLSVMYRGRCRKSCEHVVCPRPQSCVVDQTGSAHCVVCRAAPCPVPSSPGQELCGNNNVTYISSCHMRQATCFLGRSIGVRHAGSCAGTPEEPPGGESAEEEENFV
# Chain of Left-right determination factor 2 (Homo sapiens) (O00292 whole entry, looked up): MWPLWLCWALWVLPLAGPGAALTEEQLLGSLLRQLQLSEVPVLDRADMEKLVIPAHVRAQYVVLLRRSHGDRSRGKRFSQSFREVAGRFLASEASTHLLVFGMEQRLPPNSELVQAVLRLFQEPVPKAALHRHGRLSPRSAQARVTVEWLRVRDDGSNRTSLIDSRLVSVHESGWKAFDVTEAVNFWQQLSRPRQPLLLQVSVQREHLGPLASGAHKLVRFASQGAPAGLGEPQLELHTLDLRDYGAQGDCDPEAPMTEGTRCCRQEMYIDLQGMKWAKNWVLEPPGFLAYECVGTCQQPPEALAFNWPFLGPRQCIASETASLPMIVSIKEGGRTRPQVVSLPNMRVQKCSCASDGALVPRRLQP
# Chain of Epidermal growth factor receptor (Homo sapiens) (P00533 whole entry, looked up): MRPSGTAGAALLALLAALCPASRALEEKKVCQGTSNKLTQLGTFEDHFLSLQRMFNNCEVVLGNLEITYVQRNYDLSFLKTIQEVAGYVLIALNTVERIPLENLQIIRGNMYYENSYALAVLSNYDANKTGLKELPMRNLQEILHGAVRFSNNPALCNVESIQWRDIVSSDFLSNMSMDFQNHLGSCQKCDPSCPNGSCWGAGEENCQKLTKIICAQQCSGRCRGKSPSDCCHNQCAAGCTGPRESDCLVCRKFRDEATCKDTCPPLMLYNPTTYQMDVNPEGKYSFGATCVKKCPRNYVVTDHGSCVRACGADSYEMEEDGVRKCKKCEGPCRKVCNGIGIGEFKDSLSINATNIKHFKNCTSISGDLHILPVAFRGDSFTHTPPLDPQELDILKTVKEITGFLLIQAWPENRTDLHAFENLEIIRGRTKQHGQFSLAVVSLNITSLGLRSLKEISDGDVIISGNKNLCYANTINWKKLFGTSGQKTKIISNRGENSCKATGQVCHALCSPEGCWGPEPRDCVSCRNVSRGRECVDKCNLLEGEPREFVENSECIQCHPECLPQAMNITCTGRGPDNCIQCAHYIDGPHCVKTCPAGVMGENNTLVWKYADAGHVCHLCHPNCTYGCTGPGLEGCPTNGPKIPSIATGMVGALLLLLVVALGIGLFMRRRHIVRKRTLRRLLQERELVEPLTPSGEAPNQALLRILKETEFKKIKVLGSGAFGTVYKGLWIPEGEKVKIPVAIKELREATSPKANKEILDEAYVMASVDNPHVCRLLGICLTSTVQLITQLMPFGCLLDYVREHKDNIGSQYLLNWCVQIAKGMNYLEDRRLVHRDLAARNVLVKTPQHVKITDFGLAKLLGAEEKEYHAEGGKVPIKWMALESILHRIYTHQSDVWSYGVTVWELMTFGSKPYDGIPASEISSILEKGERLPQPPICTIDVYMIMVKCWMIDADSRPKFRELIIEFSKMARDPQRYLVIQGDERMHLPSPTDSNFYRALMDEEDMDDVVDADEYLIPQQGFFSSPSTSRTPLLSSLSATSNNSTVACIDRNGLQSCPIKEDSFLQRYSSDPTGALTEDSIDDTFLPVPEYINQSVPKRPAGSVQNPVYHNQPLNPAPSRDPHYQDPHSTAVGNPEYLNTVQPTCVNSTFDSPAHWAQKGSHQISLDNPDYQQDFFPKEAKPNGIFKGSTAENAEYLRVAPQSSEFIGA
# Chain of Fibroblast growth factor 10 (Homo sapiens) (O15520 whole entry, looked up): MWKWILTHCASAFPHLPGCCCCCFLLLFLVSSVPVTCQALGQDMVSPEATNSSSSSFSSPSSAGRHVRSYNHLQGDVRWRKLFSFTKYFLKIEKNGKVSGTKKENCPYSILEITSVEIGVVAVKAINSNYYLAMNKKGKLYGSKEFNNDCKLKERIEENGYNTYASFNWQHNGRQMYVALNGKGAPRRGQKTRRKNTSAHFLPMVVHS
# Chain of Torsin-1A-interacting protein 1 (Homo sapiens) (Q5JTV8 whole entry, looked up): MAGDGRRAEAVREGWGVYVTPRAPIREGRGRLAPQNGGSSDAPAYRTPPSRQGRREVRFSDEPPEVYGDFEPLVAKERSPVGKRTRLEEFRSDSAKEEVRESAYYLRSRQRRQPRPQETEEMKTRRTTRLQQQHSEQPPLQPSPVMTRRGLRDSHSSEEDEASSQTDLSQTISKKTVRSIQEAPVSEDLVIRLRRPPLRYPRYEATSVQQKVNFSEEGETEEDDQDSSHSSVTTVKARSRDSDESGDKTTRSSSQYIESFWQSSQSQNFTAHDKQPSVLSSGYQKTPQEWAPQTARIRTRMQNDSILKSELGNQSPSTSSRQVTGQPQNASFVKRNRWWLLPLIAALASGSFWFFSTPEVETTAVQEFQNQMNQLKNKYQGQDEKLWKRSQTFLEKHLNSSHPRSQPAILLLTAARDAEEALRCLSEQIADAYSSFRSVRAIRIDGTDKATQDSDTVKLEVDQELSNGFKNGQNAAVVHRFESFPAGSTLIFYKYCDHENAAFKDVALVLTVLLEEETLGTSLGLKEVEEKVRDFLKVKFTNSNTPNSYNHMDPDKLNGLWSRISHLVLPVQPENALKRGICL
Structure (SMILES),composite z-score [1],composite z-score [2],composite z-score [3],z-score [4],composite z-score [5],composite z-score [6],composite z-score [7],composite z-score [8],composite z-score [9],composite z-score [10],composite z-score [11],z-score [12],composite z-score [13],composite z-score [14],composite z-score [15],composite z-score [16],composite z-score [17],composite z-score [18],composite z-score [19],composite z-score [20]
COCCOC(=O)N1C(=O)[C@@]2(c3cc(C#Cc4ccc(OC)cc4)ccc31)[C@H](C(=O)NC[C@H](O)c1ccccc1)[C@H]1C(=O)O[C@H](c3ccccc3)[C@H](c3ccccc3)N1[C@@H]2c1ccc(OCCO)cc1,1.02,-0.0284,0.236,-1.31 (inactive),1.36,1.3,0.384,0.863,0.324,0.269,1.42,-1.52,0.46,1.16,-0.0063,0.0031,0.0469,0.371,1.14,1.53
C=CCC(OC(C)=O)[C@@H]1[C@@H](N(Cc2ccc(-c3cccc(C(F)(F)F)c3)o2)C(=O)c2cccc3ccccc23)c2cc(OCCCO)ccc2N1C(=O)Cc1ccc(OC)cc1 (stereo not given in full),0.727,-0.291,0.107,-0.57 (inactive),0.0525,-1.13,-0.198,0.495,-0.141,1.08,0.328,-0.72,-0.391,-0.534,-0.738,-0.208,0.167,-0.083,0.0368,-0.0191
O=C1C2C=CC(C(O)C=Cc3ccc([N+](=O)[O-])cc3)N(Nc3ccccc3)C2C(=O)N1c1ccccc1 (stereo not given),1.37,-0.0814,0.689,0.649 (inactive),1.07,1.16,0.244,1.31,0.419,1.06,1.36,-0.486,0.0857,1.37,-0.0507,0.0037,-0.0866,-0.397,0.568,0.742
CCOC(=O)C1=CCN(S(=O)(=O)c2ccc(C)cc2)C1c1ccccc1 (stereo not given),0.494,0.129,0.221,-0.377 (inactive),1.19,0.509,0.204,0.493,0.22,0.867,0.666,-3.27,0.564,-0.263,-0.197,-0.0346,0.0204,0.46,0.553,0.848
[N-]=[N+]=NCc1ccccc1[C@H]1OC(c2ccc(OCCCO)cc2)=N[C@@]1(Cc1ccccc1)C(=O)NCCN1CCOCC1,1.23,-0.378,0.75,-1.06 (inactive),1.43,1.21,0.446,1.07,0.0815,0.768,-0.442,-1.62,0.293,0.572,-0.138,0.0711,0.0088,1.97,1.28,1.78

# From PubChem BioAssay
